From PubChem BioAssay (Tox21) come the findings set out here.

Results filed as inconclusive are left out. A call without a number means that no potency is given here. The source made the active and inactive calls. Calls follow the shape of the dose curve; as a rule, active = well fitted inhibition curve with a large enough effect in the repeat runs; inconclusive = weak or mixed curves; inactive = no such curve, though single readings can be large or run the other way.
Potency is read from the fitted curve at half-maximal effect.

In this assay the target is Cytochrome P450 3A4 (Homo sapiens) (UniProt P08684). Put plainly: Cytochrome P450 Family 3 Subfamily A Member 4 (CYP3A4) small molecule antagonists: luciferase reporter qHTS assay (AID 1671201). Also: nearly all actives have a fitted effect of over 50% in size. As to conditions: P450-Glo CYP3A4 enzyme, luciferin luminescence, 1 h; series mostly up to 115 µM. Summed up: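 Relative luminescence units after 20 min with luciferin detection reagent served as read-out. Beforehand, CYP3A4 turned over a proluciferin substrate for 1 h at room temperature with NADPH regeneration, following 10 min compound preincubation.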
Chain of Cytochrome P450 3A4 (Homo sapiens) (P08684 whole entry, looked up): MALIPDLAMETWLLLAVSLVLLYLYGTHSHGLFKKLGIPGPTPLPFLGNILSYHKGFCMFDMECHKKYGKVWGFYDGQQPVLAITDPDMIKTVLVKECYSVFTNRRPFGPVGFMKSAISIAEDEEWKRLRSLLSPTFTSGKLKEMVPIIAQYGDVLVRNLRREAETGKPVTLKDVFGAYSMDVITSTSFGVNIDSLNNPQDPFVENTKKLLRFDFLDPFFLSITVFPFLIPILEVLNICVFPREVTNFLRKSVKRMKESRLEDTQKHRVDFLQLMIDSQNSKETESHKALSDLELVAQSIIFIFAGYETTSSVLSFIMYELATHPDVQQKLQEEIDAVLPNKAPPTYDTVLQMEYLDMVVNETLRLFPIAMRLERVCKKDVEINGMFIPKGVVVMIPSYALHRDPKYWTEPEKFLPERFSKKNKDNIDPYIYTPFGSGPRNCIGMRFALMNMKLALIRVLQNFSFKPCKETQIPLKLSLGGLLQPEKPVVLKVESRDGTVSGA
On to `CC(C)CCC(=O)CCC(C)C`, for which the Potency result is “inactive”. As for `CCCCCC(=O)OCC`, the Potency result is “inactive”.

For the compound `C[C@H](CCC(=O)NCC(=O)O)[C@H]1CC[C@H]2[C@@H]3[C@H](O)C[C@@H]4C[C@H](O)CC[C@]4(C)[C@H]3C[C@H](O)[C@]12C`, the Potency entry is “inactive”. Next, `CC(C)=CC(C)(C)C`: “inactive”; `COCCOCCOCCOC`: “inactive”; `O=C(O)C(=O)Nc1cccc(-c2nn[nH]n2)c1`: “inactive”.

With `COC(/C=C(\C)CCC=C(C)C)OC`, the Potency result was “inactive”. In the case of `CCCCC(CC)COC(=O)c1ccccc1` (configuration not stated), the Potency entry was “inactive”. Consider `CCCOC(=O)CCCCC(=O)OCCC`, for which the Potency result was “inactive”.

Turning to `CC(Cl)COP(=O)(OCC(C)Cl)OCC(C)Cl` (configuration not stated), the Potency entry is “inactive”. In the case of `CCCCC(CC)C(=O)OC(C)C` (configuration not stated), the Potency result was “inactive”.

As for `O=C(O)c1ccc(OCCN2CCCCC2)cc1`, the Potency entry is “inactive”. Turning to `CCCCC/C=C/CC(=O)OC`, the Potency entry is “inactive”.

Regarding `CC(C)CCCC(C)CC=O` (configuration not stated), the Potency result was “inactive”. Next, `CC(C)(C)c1ccc(C=O)cc1`: “inactive”; `C1=C\CC/C=C\CC/1`: “inactive”. Next, `CCC(O)C(C)(C)C` (configuration not stated): “inactive”; `C/C=C(\C)C(=O)OCC/C=C\CC`: “inactive”; `O=C(c1ccc2c(c1)C(=O)OC2=O)c1ccc2c(c1)C(=O)OC2=O`: “inactive”. The result for `O=C(O)c1c(Cl)ccc(Cl)c1Cl` reads “inactive”; that for `O=C(O)CCNC(=O)c1ccccc1`, “inactive”.

As for `NC(=O)NNC(N)=O`, the Potency entry was “inactive”. The result for `CCCCC(C)C(=O)O` (configuration not stated) reads “inactive”; that for `CCOC(=O)CC(CC(=O)OCC)(OC(C)=O)C(=O)OCC`, “inactive”; that for `CC1=CC[C@H](CC=O)C1(C)C`, 63.3 µM (active). The result for `CCOC(=O)C(C)(C)C` reads “inactive”; that for `OC[C@@H](O)[C@H](O)[C@@H](O)[C@@H](O)CO`, “inactive”. Next, `CCCCCC1CCCC(=O)O1` (configuration not stated): “inactive”; `COc1ccc(N=Nc2cc(C)c(N=Nc3ccc(S(=O)(=O)O)cc3)cc2OC)cc1`: “inactive”; `CC(=O)OCCCc1ccccc1`: “inactive”. In the case of `CCC(C)(CCC(C)C)C(=O)[O-].CCC(C)(CCC(C)C)C(=O)[O-].[Zn+2]` (configuration not stated), the Potency entry is “inactive”. The result for `Cc1nc(C)nc(N2C[C@@H](C)N(c3ccnc([C@@H](C)O)n3)[C@@H](C)C2)n1` reads “inactive”.
